The values below come from PubChem BioAssay (EPA / NIEHS).

The source made the active and inactive calls. Rule for the calls: active = hit-call score of the fitted dose curve at least 0.9, where 1 is the maximum; inactive = score below 0.9.

Conditions in all cases: mRNA level, 48 h; actives raise or lower the signal
Read-out in test [1]: BCL2L11 (gene 10018)
Put plainly: LTEA_HepaRG_BCL2L11: Life Technologies and Expression Analysis (LTEA) Assay for Bcl-2 (BCL2L11) gene using HepaRG (AID 2283473). The gist of the method:
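Human hepatic HepaRG cultures are treated 48 h with test chemicals (maximum 100 uM, 0.5% DMSO vehicle). Expression of BCL2L11 is measured by qRT-PCR against ACTB, GAPDH and POLR2A, with activity in either direction scored relative to vehicle.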

Read-out in test [2]: Apolipoprotein A-V (APOA5) gene, APOA5 (gene 116519)
Put plainly: LTEA_HepaRG_APOA5: Life Technologies and Expression Analysis (LTEA) Assay for Apolipoprotein A-V (APOA5) gene using HepaRG (AID 2283474). A digest of the protocol: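 Concentration-response of APOA5 expression in HepaRG: eight half-log doses to 100 uM, 48 h, qRT-PCR normalized to ACTB/GAPDH/POLR2A, bidirectional fitting with 0.5% DMSO as baseline.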

Read-out in test [3]: Apoptosis regulator Bcl-2 (Homo sapiens) (UniProt P10415)
Put plainly: LTEA_HepaRG_BCL2: Life Technologies and Expression Analysis (LTEA) Assay for Bcl-2 gene using HepaRG (AID 2283475). The gist of the method: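 Differentiated HepaRG cells in serum-free induction medium were exposed for 48 h to eight half-log concentrations up to 100 uM in 0.5% DMSO, in duplicate. BCL2 mRNA was quantified by TaqMan qRT-PCR normalised to ACTB, GAPDH and POLR2A, with bidirectional fitting versus DMSO.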

Read-out in test [4]: Bcl-2 (BID) gene, BID (gene 637)
Put plainly: LTEA_HepaRG_BID: Life Technologies and Expression Analysis (LTEA) Assay for Bcl-2 (BID) gene using HepaRG (AID 2283476). The gist of the method:
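Differentiated HepaRG cells in serum-free induction medium were exposed in duplicate for 48 h to eight half-log concentrations up to 100 uM in 0.5% DMSO. BID mRNA was quantified by qRT-PCR, normalized to ACTB, GAPDH and POLR2A.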

Read-out in test [5]: Caspase-3 (Homo sapiens) (UniProt P42574)
Put plainly: LTEA_HepaRG_CASP3: Life Technologies and Expression Analysis (LTEA) Assay for cysteine-aspartic acid protease (CASP3) using HepaRG (AID 2283477). The gist of the method:
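Transcript-level assay: CASP3 mRNA in human HepaRG after 48 h treatment, eight half-log concentrations from 100 uM in 0.5% DMSO, quantified by qRT-PCR.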

Read-out in test [6]: Cytochrome P450 (CYP24A1), CYP24A1 (gene 1591)
Put plainly: LTEA_HepaRG_CYP24A1: Life Technologies and Expression Analysis (LTEA) Assay for Cytochrome P450 (CYP24A1) using HepaRG (AID 2283478). A digest of the protocol:
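Gene expression of CYP24A1 by TaqMan qRT-PCR in HepaRG after 48 h treatment, highest concentration 100 uM; activity fitted in both directions relative to DMSO vehicle.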

Read-out in test [7]: Cytochrome P450 (CYP1A2), CYP1A2 (gene 1544)
Put plainly: LTEA_HepaRG_CYP1A2: Life Technologies and Expression Analysis (LTEA) Assay for Cytochrome P450 (CYP1A2) using HepaRG (AID 2283479). The gist of the method:
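In duplicate wells, HepaRG cultures maintained in 0.5% DMSO were treated 48 h across an 8-point, half-log series topping at 100 uM; phenobarbital (1 mM) served as induction control. Expression was read by qRT-PCR.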

Read-out in test [8]: cysteine-aspartic acid protease (CASP8), CASP8 (gene 841)
Put plainly: LTEA_HepaRG_CASP8: Life Technologies and Expression Analysis (LTEA) Assay for cysteine-aspartic acid protease (CASP8) using HepaRG (AID 2283480). A digest of the protocol: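 HepaRG, 48 h exposure, duplicate wells; 8 conc, half-log from 100 uM, 0.5% DMSO. Serum-free induction medium. CASP8 mRNA by TaqMan qRT-PCR, norm. ACTB/GAPDH/POLR2A; gain/loss fitted vs DMSO.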

Read-out in test [9]: Cytochrome P450 (CYP2B6), CYP2B6 (gene 1555)
Put plainly: LTEA_HepaRG_CYP2B6: Life Technologies and Expression Analysis (LTEA) Assay for Cytochrome P450 (CYP2B6) using HepaRG (AID 2283481). The gist of the method: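 Human HepaRG, 48 h dosing, 0.5% DMSO vehicle, top dose 100 uM. CYP2B6 transcript by qRT-PCR, housekeeping-normalized, bidirectional curve fit.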

Read-out in test [10]: Cytochrome P450 2C19 (Homo sapiens) (UniProt P33261)
Put plainly: LTEA_HepaRG_CYP2C19: Life Technologies and Expression Analysis (LTEA) Assay for CYP2C19 using HepaRG (AID 2283482). The gist of the method:
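Endpoint: CYP2C19 mRNA change, bidirectional fit vs 0.5% DMSO. Cells: HepaRG, 48 h exposure, eight-point series topping at 100 uM. Quantitation: qRT-PCR normalized to ACTB, GAPDH, POLR2A.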

Read-out in test [11]: CYP2C9 (gene 1559)
Put plainly: LTEA_HepaRG_CYP2C9: Life Technologies and Expression Analysis (LTEA) Assay for CYP2C9 using HepaRG (AID 2283484). The gist of the method: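 Cells plated 48 h, switched to serum-free induction medium, then treated in duplicate for 48 h at eight concentrations (max 100 uM, 0.5% DMSO). RNA then analysed by qRT-PCR for CYP2C9; curves fitted in both directions relative to DMSO.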

Read-out in test [12]: CYP2E1 (gene 1571)
Put plainly: LTEA_HepaRG_CYP2E1: Life Technologies and Expression Analysis (LTEA) Assay for CYP2E1 using HepaRG (AID 2283485). A digest of the protocol: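 HepaRG cells in serum-free induction medium exposed 48 h to test chemicals, 8 half-log concentrations up to 100 uM in 0.5% DMSO, duplicate. CYP2E1 mRNA by qRT-PCR, normalized to ACTB, GAPDH, POLR2A; bidirectional fit versus DMSO.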

Read-out in test [13]: CYP4A11 (gene 1579)
Put plainly: LTEA_HepaRG_CYP4A11: Life Technologies and Expression Analysis (LTEA) Assay for CYP4A11 using HepaRG (AID 2283486). A digest of the protocol:
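Human hepatic HepaRG cultures receive duplicate 48 h exposures across a concentration-response series topping at 100 uM. Expression changes in CYP4A11 are measured by qRT-PCR relative to DMSO controls.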

Read-out in test [14]: Cytochrome P450 3A4 (Homo sapiens) (UniProt P08684)
Put plainly: LTEA_HepaRG_CYP3A4: Life Technologies and Expression Analysis (LTEA) Assay for CYP3A4 using HepaRG (AID 2283487). The gist of the method: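 In a human hepatic line (HepaRG), duplicate wells were treated 48 h with up to 100 uM chemical in half-log dilutions. Endpoint: CYP3A4 mRNA induction or loss relative to 0.5% DMSO vehicle, by qRT-PCR.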

Read-out in test [15]: DNA damage-inducible transcript 3 (DDIT3), DDIT3 (gene 1649)
Put plainly: LTEA_HepaRG_DDIT3: Life Technologies and Expression Analysis (LTEA) Assay for DNA damage-inducible transcript 3 (DDIT3) using HepaRG (AID 2283488). A digest of the protocol:
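Differentiated human HepaRG cells in serum-free induction medium were exposed in duplicate for 48 h to 8 concentrations (top 100 uM, half-log steps, 0.5% DMSO). DDIT3 mRNA measured by TaqMan qRT-PCR, normalized to ACTB/GAPDH/POLR2A; bidirectional fit versus DMSO.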

Read-out in test [16]: Pro-epidermal growth factor (Homo sapiens) (UniProt P01133)
Put plainly: LTEA_HepaRG_EGF: Life Technologies and Expression Analysis (LTEA) Assay for Epidermal growth factor (EGF) using HepaRG (AID 2283489). A digest of the protocol: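 Concentration-response mRNA assay: HepaRG cells dosed 48 h (max 100 uM, 0.5% DMSO), EGF measured by qRT-PCR and normalized to ACTB/GAPDH/POLR2A.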

Read-out in test [17]: Early growth response protein 1 (EGR1) transcription factor, EGR1 (gene 1958)
Put plainly: LTEA_HepaRG_EGR1: Life Technologies and Expression Analysis (LTEA) Assay for Early growth response protein 1 (EGR1) transcription factor using HepaRG (AID 2283490). A digest of the protocol: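 Read-out is EGR1 mRNA level by qRT-PCR, normalized to three housekeeping genes and analysed for gain or loss of signal against 0.5% DMSO. Source cells: human HepaRG, treated 48 h at up to 100 uM in half-log dilutions.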

Read-out in test [18]: Ezrin (EZR), EZR (gene 7430)
Put plainly: LTEA_HepaRG_EZR: Life Technologies and Expression Analysis (LTEA) Assay for Ezrin (EZR) using HepaRG (AID 2283491). The gist of the method:
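Gain or loss of EZR mRNA is scored relative to 0.5% DMSO in human HepaRG cultures treated 48 h with test chemicals in duplicate, eight half-log concentrations from 100 uM.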

Read-out in test [19]: Cytochrome P450 3A7 (Homo sapiens) (UniProt P24462)
Put plainly: LTEA_HepaRG_CYP3A7: Life Technologies and Expression Analysis (LTEA) Assay for CYP3A7 using HepaRG (AID 2283492). A digest of the protocol: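 qRT-PCR of CYP3A7 in HepaRG lysates after 48 h treatment; concentration-response (8 points, max 100 uM) analysed bidirectionally relative to 0.5% DMSO controls.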

Caspase-3 (Homo sapiens), sequence (P42574 whole entry, looked up): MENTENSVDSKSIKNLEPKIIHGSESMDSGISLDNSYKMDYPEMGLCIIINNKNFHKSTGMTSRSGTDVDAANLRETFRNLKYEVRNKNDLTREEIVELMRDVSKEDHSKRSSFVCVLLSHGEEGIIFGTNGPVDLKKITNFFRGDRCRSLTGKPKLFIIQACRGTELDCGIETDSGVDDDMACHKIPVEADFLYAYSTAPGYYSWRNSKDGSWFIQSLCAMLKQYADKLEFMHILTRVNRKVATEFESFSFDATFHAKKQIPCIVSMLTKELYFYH
Cytochrome P450 3A7 (Homo sapiens), sequence (P24462 whole entry, looked up): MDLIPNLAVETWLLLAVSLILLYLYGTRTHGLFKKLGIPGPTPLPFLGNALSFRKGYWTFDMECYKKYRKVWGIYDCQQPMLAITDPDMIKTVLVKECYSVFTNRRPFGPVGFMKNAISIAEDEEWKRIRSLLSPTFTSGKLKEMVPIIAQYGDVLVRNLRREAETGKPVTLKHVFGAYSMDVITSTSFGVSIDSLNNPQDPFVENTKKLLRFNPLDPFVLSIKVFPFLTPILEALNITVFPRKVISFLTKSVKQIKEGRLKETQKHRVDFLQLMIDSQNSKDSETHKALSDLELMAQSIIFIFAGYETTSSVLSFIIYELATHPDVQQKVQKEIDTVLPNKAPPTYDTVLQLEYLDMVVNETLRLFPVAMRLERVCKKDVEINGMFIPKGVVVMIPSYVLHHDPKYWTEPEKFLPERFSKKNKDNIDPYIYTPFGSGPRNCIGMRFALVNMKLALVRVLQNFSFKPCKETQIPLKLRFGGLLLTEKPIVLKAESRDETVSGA
Apoptosis regulator Bcl-2 (Homo sapiens), sequence (P10415 whole entry, looked up): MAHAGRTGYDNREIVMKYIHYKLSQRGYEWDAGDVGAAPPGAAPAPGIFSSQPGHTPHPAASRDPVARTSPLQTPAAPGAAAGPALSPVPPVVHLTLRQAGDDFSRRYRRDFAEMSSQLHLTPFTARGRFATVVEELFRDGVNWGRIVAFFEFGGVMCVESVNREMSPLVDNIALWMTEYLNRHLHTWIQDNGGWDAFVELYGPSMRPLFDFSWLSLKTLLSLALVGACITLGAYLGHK
Cytochrome P450 2C19 (Homo sapiens), sequence (P33261 whole entry, looked up): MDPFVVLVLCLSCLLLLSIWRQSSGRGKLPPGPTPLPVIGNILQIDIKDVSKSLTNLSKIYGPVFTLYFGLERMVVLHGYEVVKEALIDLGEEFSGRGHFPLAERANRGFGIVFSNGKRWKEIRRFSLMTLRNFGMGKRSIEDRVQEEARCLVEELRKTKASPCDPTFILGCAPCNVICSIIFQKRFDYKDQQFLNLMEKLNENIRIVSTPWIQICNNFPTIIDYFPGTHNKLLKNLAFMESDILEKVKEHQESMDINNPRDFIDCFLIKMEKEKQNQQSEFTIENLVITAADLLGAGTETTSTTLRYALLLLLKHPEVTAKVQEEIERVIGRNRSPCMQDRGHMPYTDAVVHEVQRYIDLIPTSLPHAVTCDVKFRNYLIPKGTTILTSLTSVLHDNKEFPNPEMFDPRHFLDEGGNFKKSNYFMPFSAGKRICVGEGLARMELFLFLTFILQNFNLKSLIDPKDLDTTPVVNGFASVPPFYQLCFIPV
Cytochrome P450 3A4 (Homo sapiens), sequence (P08684 whole entry, looked up): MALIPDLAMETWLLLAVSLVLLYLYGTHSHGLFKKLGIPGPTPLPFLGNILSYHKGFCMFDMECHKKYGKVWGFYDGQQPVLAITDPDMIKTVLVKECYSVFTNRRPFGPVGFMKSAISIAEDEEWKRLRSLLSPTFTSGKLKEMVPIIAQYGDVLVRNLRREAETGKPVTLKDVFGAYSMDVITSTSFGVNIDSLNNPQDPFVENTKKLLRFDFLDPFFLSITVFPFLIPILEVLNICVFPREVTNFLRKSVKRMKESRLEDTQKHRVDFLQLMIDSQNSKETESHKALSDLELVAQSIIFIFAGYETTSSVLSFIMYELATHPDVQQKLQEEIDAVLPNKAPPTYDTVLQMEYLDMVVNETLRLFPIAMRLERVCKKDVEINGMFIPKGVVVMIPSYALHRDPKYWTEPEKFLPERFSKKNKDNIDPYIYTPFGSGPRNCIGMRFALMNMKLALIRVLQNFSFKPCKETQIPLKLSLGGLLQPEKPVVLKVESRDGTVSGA

`Nc1cc(Cl)cc(C(=O)O)c1Cl`: the result in [1], in test [2], in test [3], in test [4], in test [5] and in test [6] was inactive. In addition, the outcome in test [8], in [9], in [10], in test [11], in test [12] and in test [14] was inactive. Also, the outcome in test [15], in test [16], in [17], in test [18] and in test [19] was inactive. Also, the half-maximal activity concentration (AC50) in test [7] and in [13] was 50 µM (active) each time.

Regarding `O=C(Oc1ccc(Br)cc1)N1CCN2CCC1CC2`, the call in [1], in test [2], in test [3], in test [4], in test [5] and in test [6] was inactive. The outcome in [8], in [11], in test [15], in test [16], in test [17] and in test [18] was inactive. Further, the molecule was called inactive in [19]. In addition, the AC50 is 66.7 µM (active) in test [7]; 6.42 µM (active) in [9]; 15.2 µM (active) in test [10]; 63.8 µM (active) in test [12]; 34.9 µM (active) in test [13].

In the case of `CC(O)CCO` (configuration not stated), the molecule was called inactive in [1], in [2], in test [3], in [4], in [5] and in [6]. Also, the result in test [7], in test [8], in [9], in test [10], in [11] and in test [12] was inactive. For the same molecule, the call in [13], in test [15], in test [16], in [17], in test [18] and in [19] was inactive.

Turning to `CCN(CC)N=O`, the call in test [1], in test [2], in test [3], in [4], in test [5] and in [7] was inactive. Besides, the call in test [8], in test [9], in test [10], in test [11], in test [12] and in test [13] was inactive. The molecule was called inactive in test [15], in test [16], in test [18] and in test [19].

With `Nc1ccc(Oc2ccc(N)cc2)cc1`, the call in test [1], in test [2], in [3], in [4], in test [5] and in test [6] was inactive. Further, the molecule was classed as inactive in test [8], in test [10], in [11], in [12], in test [13] and in test [15]. The outcome in [16], in test [17], in test [18] and in [19] was inactive. Besides, the concentration at half-maximal activity (AC50) in test [7] was 40.7 µM (active); in test [9], 67 µM (active).

Consider `CS(=O)(=O)NC(=O)c1cc(Oc2ccc(C(F)(F)F)cc2Cl)ccc1[N+](=O)[O-]`, for which the outcome in [1], in test [2], in [3], in test [4], in [5] and in test [6] was inactive. Also, the molecule was called inactive in test [7], in [8], in [11], in test [15], in [16] and in test [17]. In [18], the molecule was called inactive. In addition, the half-maximal activity concentration (AC50) in test [9] is 3.63 µM (active); in test [10] it was 1.52 µM (active); in test [12], 9.92 µM (active); in [13], 2.84 µM (active); in [19], 4.43 µM (active).

Usually AC50 stands for the concentration giving half of the maximal activity seen.
